Measured values reported in PubChem BioAssay (EPA / NIEHS).
The source made the active and inactive calls. The calls were made as follows: active = hit-call score of the fitted dose curve at least 0.9, where 1 is the maximum; inactive = score below 0.9.

assay: APR_HepG2_MitoticArrest_1hr: Apredica 1-hour HepG2 Assay for Mitotic Arrest (AID 2282672); details: high-content imaging, actives raise or lower the signal
Protocol: APR_HepG2_1hr is a cell-based, multiplexed-readout assay that uses HepG2, a human liver cell line, with measurements taken at 1 hour after chemical dosing in a 384-well plate.APR_HepG2_MitoticArrest_1hr is one of 10 assay component(s) measured or calculated from the APR_HepG2_1hr assay. It is designed to make measurements of cell phenotype, a form of morphology reporter, as detected with fluorescence intensity signals by HCS Fluorescent Imaging technology.Data from the assay component APR_HepG2_MitoticArrest_1hr was analyzed into 1 assay endpoint. This assay endpoint, APR_HepG2_MitoticArrest_1hr, was analyzed with bidirectional fitting relative to DMSO as the negative control and baseline of activity. Using a type of morphology reporter, measures of protein for gain or loss-of-signal activity can be used to understand the signaling at the pathway-level as they relate to the gene . Furthermore, this assay endpoint can be referred to as a primary readout, because this assay has produced multiple assay endpoints where this one serves a signaling function. To generalize the intended target to other relatable targets, this assay endpoint is annotated to the cell cycle intended target family, where the subfamily is arrest.
Cells were treated with dimethyl sulfoxide (DMSO) as a solvent control at a final concentration of 0.5% v/v or with compounds in DMSO with a resulting final DMSO concentration of 0.5% v/v. Compound treatment was done at concentrations of 0.39, 0.78, 1.56, 3.12, 6.24, 12.5, 25, 50, 100, and 200 uM in duplicate on each plate. Cells were treated with compounds for 1, 24, or 72 hr. Carbonyl […] m-chloro-phenylhydrazone (CCCP) and taxol were used as positive controls for mitochondrial function and cytoskeletal stability, respectively; DMSO served as the negative control for this experiment. Cells were fixed by the direct addition of 50 uL formaldehyde in Hank's Balanced Salt Solution (HBSS) to a final concentration of 3.7%. After incubation in the fixation medium for 30 min at room temperature (293-298 K), cells were rinsed twice with HBSS and treated with cell permeabilization buffer (16 uL of 0.5% Triton X-100) for 10 min at room temperature (293-298 K) before labeling. For mitochondrial membrane potential and mitochondrial measurements, pre-fixed cells were incubated with 50 uL of MitoTracker Red CMXRos (Invitrogen) at a concentration of 250 nM for 30 min before fixation. In the remaining cases, post-fixed cells were labeled by incubation with a multiplexed mixture of primary antibodies in HBSS for 60 min at room temperature (293-298 K) to detect immunoreactivity of c-Jun (1:500), phospho-histone H3 (1:100), phospho-histone H2A.x (1:200), p53 (1:400), alpha-tubulin (1:200) and Hoechst 33342 (2 ug/mL). Cells were labeled for multiplexed imaging on two separate plates: a) Hoechst 33342, MitoTracker Red, phospho-histone H3, and alpha-tubulin, and b) Hoechst 33342, phospho-histone H2A.x, and c-Jun. A final rinse with HBSS (50 uL) was performed before analysis. The primary and secondary antibodies for the proteins were phospho-histone H3 (rabbit anti-phospho-histone H3 and FITC-donkey anti-rabbit IgG), phospho-histone H2A.x (mouse anti-phospho-histone H2A.x and FITC-donkey anti-mouse IgG), c-Jun (rabbit anti-phospho-c-Jun and Cy3-donkey anti-rabbit IgG), p53 (sheep anti-p53 and Cy5-donkey anti-sheep IgG), alpha-tubulin (mouse anti-alpha-tubulin and Cy5-donkey anti-mouse IgG). These antibodies are available as the CellCiphr HepG2 assay kit (Millipore).Digital images of each well were captured using a Cellomics ArrayScan VTI (Thermo Scientific Cellomics) (0.8 NA objective, 0.63x optical coupler, and XF-93 filter set) at 20x magnification. The images were acquired using the autofocus feature of the ArrayScan instrument, which entails the following steps. First, the camera focuses on channel 1 (Hoechst 33342), where nuclei are identified. Second, a Z offset of 1 um is used for capturing mitochondria (MitoTracker Red). […]

SMILES | outcome
CC(C)N1C(=O)N(c2ccccc2)CSC1=NC(C)(C)C | inactive
CCCCC(C#N)(Cn1cncn1)c1ccc(Cl)cc1 (stereo not given) | inactive
CC1(C)C(C(=O)OC(C#N)c2cccc(Oc3ccccc3)c2)C1(C)C (stereo not given) | inactive
CCN(CC)C(=O)C(C)Oc1cccc2ccccc12 (stereo not given) | inactive
Cc1cc(C)nc(Nc2ccccc2)n1 | inactive
CCC(C)n1c(=O)[nH]c(C)c(Br)c1=O (stereo not given) | inactive
CCN(CC)c1nc(C)cc(OP(=S)(OC)OC)n1 | inactive
Nc1c(Cl)c(F)nc(OCC(=O)O)c1Cl | inactive
Clc1nc(Cl)nc(Nc2ccccc2Cl)n1 | inactive
CS(=O)(=O)c1ccc(C(=O)C2C(=O)CCCC2=O)c([N+](=O)[O-])c1 | inactive
CCOc1cc(C(C)(C)C)ccc1C1COC(c2c(F)cccc2F)=N1 (stereo not given) | inactive
CC1(C)C(C=C(Cl)Cl)C1C(=O)OC(C#N)c1cccc(Oc2ccccc2)c1 (stereo not given) | inactive
COP(=S)(OC)Oc1ccc([N+](=O)[O-])c(C)c1 | inactive
CN/C(=N\[N+](=O)[O-])NCc1cnc(Cl)s1 | inactive
COC(=O)NS(=O)(=O)c1ccc(N)cc1 | inactive
CCOP(=O)(OCC)Oc1nc(Cl)c(Cl)cc1Cl | inactive
CC(C)Nc1nc(Cl)nc(NC(C)C)n1 | inactive
CCCCC(O)(Cn1cncn1)c1ccc(Cl)cc1Cl (stereo not given) | inactive
CC(C)C1(C)N=C(c2ncccc2C(=O)O)NC1=O (stereo not given) | inactive
CN=C=S | inactive

SMILES | outcome
COCC(=O)N(c1c(C)cccc1C)C(C)C(=O)OC (stereo not given) | inactive
Nc1cnn(-c2ccccc2)c(=O)c1Cl | inactive
CCNP(=S)(OC)O/C(C)=C/C(=O)OC(C)C (stereo not given) | inactive
COC(=O)NC(=S)Nc1ccccc1NC(=S)NC(=O)OC | inactive
CCOC(=O)C(C)OC(=O)c1cc(Oc2ccc(C(F)(F)F)cc2Cl)ccc1[N+](=O)[O-] (stereo not given) | inactive
CO/N=C(/C1=NOCCO1)c1ccccc1Oc1ncnc(Oc2ccccc2Cl)c1F | inactive
O=P(O)(O)CCCl | inactive
O=c1n(Cl)c(=O)n(Cl)c(=O)n1Cl | inactive
CCOc1nc(F)cc2nc(S(=O)(=O)Nc3c(Cl)cccc3Cl)nn12 | inactive
COc1ccc(-c2ccccc2)cc1NNC(=O)OC(C)C | inactive
CC(C)(C)C(=O)C(Oc1ccc(Cl)cc1)n1cncn1 (stereo not given) | inactive
CC(C)NC(=O)N1CC(=O)N(c2cc(Cl)cc(Cl)c2)C1=O | inactive
CC(C)Oc1cccc(NC(=O)c2ccccc2C(F)(F)F)c1 | inactive
N#Cc1c(Cl)cccc1Cl | inactive
COc1cc(Cl)c(OC)cc1Cl | inactive
COC(=O)N(C(=O)N1CO[C@@]2(C(=O)OC)Cc3cc(Cl)ccc3C2=N1)c1ccc(OC(F)(F)F)cc1 | inactive
Cc1c(COC(=O)[C@@H]2[C@H](/C=C(\Cl)C(F)(F)F)C2(C)C)cccc1-c1ccccc1 | inactive
Cc1nc(N(C)C)nc(OC(=O)N(C)C)c1C | inactive
CC(C)=CC1C(C(=O)OCc2coc(Cc3ccccc3)c2)C1(C)C (stereo not given) | inactive
COC(=O)c1c(C(F)F)nc(C(F)(F)F)c(C2=NCCS2)c1CC(C)C | inactive
